Calls of active or inactive are those of the source. A call without a number means that no potency is given here. Calls follow the shape of the dose curve; as a rule, active = well fitted inhibition curve with a large enough effect; inconclusive = small, poorly fitted or top-dose-only effect; inactive = no such curve, though single readings can be large or run the other way.
target: Single-stranded DNA cytosine deaminase (Homo sapiens) (UniProt Q9GZX7); assay: Validation qHTS assay for inhibitors of Activation Induced Cytidine Deaminase (AID): AID signal (AID 1347429); details: Recombinant AID, FRET ssDNA deamination with UDG, fluorescence; series mostly up to 115 µM
Summary of the method: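 AID+UDG coupled FRET deamination; cpds up to 114 uM final; DJC20/DJC23 substrate, 4 hr RT; NaOH stop, 30 min RT; read Ex 540/Em 590.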

Chain of Single-stranded DNA cytosine deaminase (Homo sapiens) (Q9GZX7 whole entry, looked up): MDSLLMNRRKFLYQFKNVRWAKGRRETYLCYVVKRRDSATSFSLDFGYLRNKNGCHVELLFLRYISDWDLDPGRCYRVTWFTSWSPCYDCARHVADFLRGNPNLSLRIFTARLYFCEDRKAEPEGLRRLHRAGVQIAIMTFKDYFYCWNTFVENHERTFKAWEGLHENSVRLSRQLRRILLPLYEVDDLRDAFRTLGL

Row | Compound | Potency
1 | CCCn1c(C)c(C(=O)c2ccc3ccccc3c2)c2ccccc21 | inactive
2 | c1ccc2c(N3CCNCC3)cccc2c1 | inactive
3 | CCCCCCCCCCCCCC(=O)O[C@@H]1[C@@H](C)[C@@]2(O)[C@@H](C=C(CO)C[C@@]3(O)C(=O)C(C)=C[C@@H]23)C2C(C)(C)[C@@]21OC(C)=O (some centres not stated) | inactive
4 | C[C@H](N)CN1CCc2ccc(Br)cc21 | inactive
5 | N[C@@H](Cn1oc(=O)[nH]c1=O)C(=O)O | inactive
6 | NCC(O)c1cc(O)c(O)cc1F (configuration not stated) | inactive
7 | C[C@]12Cc3cn4c(nc3C=C1CCC1C2CC[C@@]2(C)[C@H]1CC[C@@]2(O)C#N)nc1ccccc14 (some centres not stated) | inactive
8 | CCCN(CCC)CCc1c[nH]c2ccc(C(N)=O)cc12 | inactive
9 | CN(N=O)c1cc(O)ccc1O | inactive
10 | COc1ccc2[nH]c3c(c2c1)CCNC3 | inactive
11 | Oc1ccc2c3c1O[C@H]1c4oc5ccccc5c4C[C@@]4(O)C(C2)N(CC2CC2)CCC314 (some centres not stated) | inactive
12 | C[C@H](N)Cc1cccc(C(F)(F)F)c1 | inactive
13 | CC(=O)OCC1=C(C(=O)O)N2C(=O)[C@@H](NC(=O)CCC[C@@H](N)C(=O)O)[C@H]2SC1 | inactive
14 | C[C@@H]1O[C@@H](O[C@H]2C[C@@H](O)[C@]3(CO)[C@@H]4C(CC[C@]3(O)C2)[C@@]2(O)CC[C@H]([C@@H]3COC(=O)C3)[C@@]2(C)C[C@H]4O)[C@H](O)[C@H](O)[C@H]1O (some centres not stated) | inactive
15 | CN1CCc2cc(O)cc3c2[C@H]1Cc1ccc(O)c(O)c1-3 | inactive
16 | CC12NC(Cc3ccccc31)c1ccccc12 (configuration not stated) | inactive
17 | c1ccc2c(c1)[I+]c1ccccc1-2 | inactive

From PubChem BioAssay (NCATS)
